For five molecules, composite z-score, composite Z-score and z-score results are on record in PubChem BioAssay.

The source made the active and inactive calls.

One assay deals with Albumin (Bos taurus) (UniProt P02769). Kind of assay: compounds binding labelled BSA control protein – biochemical, small-molecule microarray, Alexa647 label, 635/667 nm fluorescence, artefact control for SMM control protein annotation, profiling panel (AID 1118).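 Note: score merges 667 nm emission intensity and signal-to-noise per printed compound spot.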 The following applies: BSA-A647 binding, fluorescence 635 nm, higher = more signal.
Assay [1] is described as follows: probe aXIP binding to arrayed compounds – biochemical, NeuroSMM set, 635/667 nm fluorescence, primary screen (AID 1119).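 Note: probe is the protein aXip251-270 applied at 1 µg/mL to compound-printed slides; binding of probe to printed compounds measured as 667 nm fluorescence plus signal to noise.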 The following applies: small-molecule microarray, higher = more signal, called active from +8 up or from −8 down.
Assay [2] in a line: probe aNOTCH3 binding on compound microarray – biochemical, small-molecule microarray, 635/667 nm fluorescence, primary screen (AID 1120).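 Note: probe is a biotin-tagged antibody raised against NOTCH3 rather than NOTCH3 protein; score merges spot fluorescence near 667 nm with spot signal to noise.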 The settings on record: higher = more signal.
Assay [3] is described as follows: probe aNOTCH2 binding on compound microarray – biochemical, small-molecule microarray, 635/667 nm fluorescence, primary screen (AID 1121).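 Note: score merges feature fluorescence read at 667 nm with its signal to noise.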 The settings on record: higher = more signal.
For assay [4], the target named is Carbonic anhydrase 2 (Homo sapiens) (UniProt P00918). As to the kind of experiment: compounds binding carbonic anhydrase 2 – biochemical, small-molecule microarray, Alexa647-labelled CAII, profiling panel (AID 1122). The following applies: CAII-A647 binding fluorescence, higher = more signal.
The nature of assay [5]: COS7 lysate on small-molecule microarray, probe aHis, 635 nm (AID 1123).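 Note: z-score combines 667nm fluorescence intensity with signal-to-noise per printed compound spot.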 The settings on record: COS7 cell lysate, fluorescence, higher = more signal.
A short description of assay [6]: probe aLAP1 signal on lysate-treated microarray – cell lysate, small-molecule microarray, COS7 lysate, primary screen (AID 1124).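 Note: lysate comes from COS7 cells expressing LAP1 and is applied at 0.3 µg/mL; score merges spot fluorescence near 667 nm with signal-to-noise over triplicate slides.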 The following applies: probe aLAP1, fluorescence, higher = more signal.
The subject of the next assay is Sam68 (KHDRBS1). As to the kind of experiment: compounds binding KHDRBS1 protein – biochemical, small-molecule microarray, 635 nm fluorescence, primary screen (AID 1125).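 Note: score merges 667 nm channel intensity with signal to noise over triplicate slides.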 The following applies: higher = more signal.
The test system of assay [7] is Chordin-like protein 2 (CHRDL2). As to the kind of experiment: compounds binding chordin-like 2 – biochemical, small-molecule microarray, 635 nm fluorescence, primary screen (AID 1126).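 Note: printed compound slides probed with Chrdl2 protein at 4 µg/mL for 1 h at 4 C; score merges 667 nm emission intensity with signal to noise over three replicate slides.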 The settings on record: fluorescence 635 nm, higher = more signal.
The target of assay [8] is Concanavalin-A (Canavalia ensiformis) (UniProt P02866). Kind of assay: compounds binding concanavalin A lectin – biochemical, small-molecule microarray, Alexa647 label, 635 nm, artefact control for SMM control protein annotation, primary screen (AID 1127).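 Note: z combines 667 nm emission intensity with signal-to-noise across three replicate slides.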 The settings on record: ConA-A647 binding fluorescence, higher = more signal.
Assay [9] in a line: compounds binding Alexa647 anti-His antibody – biochemical, small-molecule microarray, 635 nm fluorescence, artefact control for SMM control protein annotation, primary screen (AID 1128).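 Note: score merges feature fluorescence with signal-to-noise for each printed compound spot.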 The following applies: higher = more signal.
Assay [10] relates to Human papillomavirus type 1a E7 protein (residues 1-88). Kind of assay: HPV1a E7 small-molecule binders, primary screen, biochemical, small-molecule microarray, residues 1-88, 635 nm (AID 1129). The settings on record: small-molecule microarray binding, fluorescence 635 nm; higher = more signal.
Assay [11] concerns the target Focal adhesion kinase 1 (Homo sapiens) (UniProt Q05397). As to the kind of experiment: PTK2 protein binding on printed compound slides – biochemical, small-molecule microarray, 635/667 nm fluorescence, BSA, DTT, primary screen (AID 1130).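 Note: composite of spot emission at 667 nm and signal to noise over triplicate slides.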 The settings on record: 635 nm fluorescence, higher = more signal.
Assay [12] relates to Fibrinogen (Alexa647-labelled). Kind of assay: Alexa647-fibrinogen binding to printed small molecules – biochemical, small-molecule microarray, 635/667 nm fluorescence, artefact control for SMM control-protein annotation, profiling panel (AID 1131).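 Note: z-score merges 667 nm fluorescence with per-spot signal-to-noise over triplicate slides.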 The following applies: fibrinogen-A647 binding fluorescence, higher = more signal.
Assay [13] concerns the target Follistatin (Homo sapiens) (UniProt P19883). As to the kind of experiment: FST protein binding to printed compounds – biochemical, small-molecule microarray, 635/667 nm fluorescence, primary screen (AID 1132). The settings on record: 635 nm fluorescence, higher = more signal.
Assay [14] has as its target Fibroblast growth factor 2 (Homo sapiens) (UniProt P09038). Kind of assay: basic fibroblast growth factor binding to printed compounds – biochemical, small-molecule microarray, 635/667 nm fluorescence, primary screen (AID 1133). The following applies: FGF2, fluorescence 635/667, higher = more signal.
A short description of assay [15]: JC-1 mitochondrial potential readout, lung cancer cells – cell-based, A549, JC-1 fluorescence, basal, 24 h, 100 nL, profiling panel (AID 1138).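 Note: A549 lung adenocarcinoma cells under basal conditions with no added stimulus; test concentration not given here.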 The settings on record: higher = more signal.
The subject of the next assay is Lefty1. As to the kind of experiment: Lefty1 protein binding to printed compounds – biochemical, small-molecule microarray, 635/667 nm fluorescence, primary screen (AID 1139). The settings on record: fluorescence 635/667, higher = more signal.
In assay [16] the test system is wheat germ agglutinin (Triticum aestivum), Alexa647-labelled. As to the kind of experiment: Alexa647-WGA lectin binding to printed small molecules – biochemical, small-molecule microarray, 635/667 nm fluorescence, artefact control for SMM control-protein annotation, profiling panel (AID 1140).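 Note: score merges 667 nm feature emission with signal to noise over triplicate slides.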 The following applies: WGA-A647 binding, 635 nm fluorescence, higher = more signal.

Assay [17] addresses Luciferin 4-monooxygenase (Photinus pyralis) (UniProt P08659). As to the kind of experiment: inhibition of purified Photinus pyralis luciferase – biochemical, luminescence, purified enzyme, 2006 set, primary screen (AID 1141).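 Note: cell-free assay with purified firefly luciferase at 100 ng per well in PBS; test concentration not given here.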 The settings on record: purified firefly luciferase, SteadyGlo luminescence, 30 min; higher = more signal, called active from +8 up or from −8 down.

Chain of Fibroblast growth factor 2 (Homo sapiens) (P09038 whole entry, looked up): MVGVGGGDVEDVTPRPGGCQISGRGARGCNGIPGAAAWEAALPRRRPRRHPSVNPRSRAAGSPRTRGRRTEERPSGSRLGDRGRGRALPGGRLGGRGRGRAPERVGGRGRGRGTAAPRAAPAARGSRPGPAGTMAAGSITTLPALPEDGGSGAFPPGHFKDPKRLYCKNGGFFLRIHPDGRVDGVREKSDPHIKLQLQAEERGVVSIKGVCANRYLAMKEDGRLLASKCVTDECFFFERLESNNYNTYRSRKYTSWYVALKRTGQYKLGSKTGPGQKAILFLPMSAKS
Chain of Luciferin 4-monooxygenase (Photinus pyralis) (P08659 whole entry, looked up): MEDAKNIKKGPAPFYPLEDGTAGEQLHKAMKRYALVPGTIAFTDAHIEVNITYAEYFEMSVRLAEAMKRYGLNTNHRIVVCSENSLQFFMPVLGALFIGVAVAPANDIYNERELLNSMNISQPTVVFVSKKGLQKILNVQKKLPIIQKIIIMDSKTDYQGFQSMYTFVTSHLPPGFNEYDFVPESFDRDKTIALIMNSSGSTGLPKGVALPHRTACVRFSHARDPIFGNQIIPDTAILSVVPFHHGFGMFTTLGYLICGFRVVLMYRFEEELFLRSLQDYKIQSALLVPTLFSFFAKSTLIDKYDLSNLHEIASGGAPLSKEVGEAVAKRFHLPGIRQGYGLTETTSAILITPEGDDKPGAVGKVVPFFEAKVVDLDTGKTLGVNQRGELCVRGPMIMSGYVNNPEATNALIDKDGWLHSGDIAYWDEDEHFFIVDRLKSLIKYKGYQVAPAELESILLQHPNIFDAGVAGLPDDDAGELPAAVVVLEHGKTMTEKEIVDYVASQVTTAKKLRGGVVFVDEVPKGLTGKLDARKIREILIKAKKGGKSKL
Chain of Albumin (Bos taurus) (P02769 whole entry, looked up): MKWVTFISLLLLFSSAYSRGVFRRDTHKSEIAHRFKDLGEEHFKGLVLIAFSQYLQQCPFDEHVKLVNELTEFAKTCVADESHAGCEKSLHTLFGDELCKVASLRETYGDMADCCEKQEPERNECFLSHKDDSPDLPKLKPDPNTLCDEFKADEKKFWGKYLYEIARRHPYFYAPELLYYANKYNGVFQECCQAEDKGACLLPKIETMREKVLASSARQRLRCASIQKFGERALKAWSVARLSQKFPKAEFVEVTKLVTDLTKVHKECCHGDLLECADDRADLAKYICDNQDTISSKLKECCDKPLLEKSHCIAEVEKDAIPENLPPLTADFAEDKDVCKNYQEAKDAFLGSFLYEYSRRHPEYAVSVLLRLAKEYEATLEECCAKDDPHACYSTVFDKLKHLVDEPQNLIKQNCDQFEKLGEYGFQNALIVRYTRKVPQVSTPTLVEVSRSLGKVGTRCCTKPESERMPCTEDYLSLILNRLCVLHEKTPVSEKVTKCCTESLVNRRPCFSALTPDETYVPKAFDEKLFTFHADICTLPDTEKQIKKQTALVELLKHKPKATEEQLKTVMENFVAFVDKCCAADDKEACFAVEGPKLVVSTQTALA
Chain of Focal adhesion kinase 1 (Homo sapiens) (Q05397 whole entry, looked up): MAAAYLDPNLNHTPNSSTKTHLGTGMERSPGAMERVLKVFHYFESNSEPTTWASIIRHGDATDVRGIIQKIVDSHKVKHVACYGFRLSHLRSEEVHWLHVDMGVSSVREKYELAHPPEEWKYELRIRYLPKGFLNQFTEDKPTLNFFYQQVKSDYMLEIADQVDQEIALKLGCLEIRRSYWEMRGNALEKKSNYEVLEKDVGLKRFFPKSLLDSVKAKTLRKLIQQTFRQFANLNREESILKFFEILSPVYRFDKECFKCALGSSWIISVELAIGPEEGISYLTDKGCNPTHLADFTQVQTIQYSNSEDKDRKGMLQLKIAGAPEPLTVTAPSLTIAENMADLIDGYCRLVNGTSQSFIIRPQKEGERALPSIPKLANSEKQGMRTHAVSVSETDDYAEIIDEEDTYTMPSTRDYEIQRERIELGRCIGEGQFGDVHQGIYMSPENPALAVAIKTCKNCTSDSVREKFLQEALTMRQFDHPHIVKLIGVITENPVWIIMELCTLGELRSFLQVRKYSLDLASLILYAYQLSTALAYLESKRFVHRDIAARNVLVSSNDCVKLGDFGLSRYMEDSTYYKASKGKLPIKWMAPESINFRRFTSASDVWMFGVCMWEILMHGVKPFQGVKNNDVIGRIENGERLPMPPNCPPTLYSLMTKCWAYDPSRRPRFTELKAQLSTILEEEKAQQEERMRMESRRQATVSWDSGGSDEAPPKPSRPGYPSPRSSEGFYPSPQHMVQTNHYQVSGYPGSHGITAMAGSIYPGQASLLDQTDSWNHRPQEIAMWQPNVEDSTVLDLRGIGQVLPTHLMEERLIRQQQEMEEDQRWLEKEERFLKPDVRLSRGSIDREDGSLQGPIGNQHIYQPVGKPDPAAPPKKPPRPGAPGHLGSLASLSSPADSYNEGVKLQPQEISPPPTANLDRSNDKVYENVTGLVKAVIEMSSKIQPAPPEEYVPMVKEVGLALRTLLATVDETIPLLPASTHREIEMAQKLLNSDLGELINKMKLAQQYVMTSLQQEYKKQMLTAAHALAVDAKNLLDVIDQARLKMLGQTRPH
Chain of Concanavalin-A (Canavalia ensiformis) (P02866 whole entry, looked up): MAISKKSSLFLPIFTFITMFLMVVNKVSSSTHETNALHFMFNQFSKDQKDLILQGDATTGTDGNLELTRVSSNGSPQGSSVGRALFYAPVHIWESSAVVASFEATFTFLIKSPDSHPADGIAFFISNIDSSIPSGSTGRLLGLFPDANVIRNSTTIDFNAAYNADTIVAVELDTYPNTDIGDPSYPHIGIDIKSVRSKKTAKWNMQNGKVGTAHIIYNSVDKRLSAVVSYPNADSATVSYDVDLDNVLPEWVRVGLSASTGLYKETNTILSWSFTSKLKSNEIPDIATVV
Chain of Follistatin (Homo sapiens) (P19883 whole entry, looked up): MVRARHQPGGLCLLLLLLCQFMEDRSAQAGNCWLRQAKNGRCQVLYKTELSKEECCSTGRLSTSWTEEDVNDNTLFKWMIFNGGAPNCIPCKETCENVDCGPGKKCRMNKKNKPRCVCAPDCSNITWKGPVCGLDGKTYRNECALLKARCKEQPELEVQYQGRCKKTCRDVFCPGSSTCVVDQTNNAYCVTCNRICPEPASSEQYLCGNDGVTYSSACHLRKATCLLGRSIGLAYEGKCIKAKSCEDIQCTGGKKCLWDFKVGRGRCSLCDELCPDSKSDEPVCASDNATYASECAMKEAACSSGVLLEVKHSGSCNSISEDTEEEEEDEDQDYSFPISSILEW

For the molecule `O=C1[C@H]2[C@H]3[C@H](O)[C@H](O)CC(=NO[C@@H]4O[C@H](CO)[C@@H](O)[C@H](O)[C@H]4O)[C@@H]3CC[C@H]2C(=O)N1Cc1ccccc1`, the composite z-score with Albumin (Bos taurus) was -0.0679; in assay [2] it was 0.0744; in assay [3], -0.0623; in assay [4], -0.568; in assay [5], -0.658; in assay [6], 0.0054. Also, the composite z-score in the assay on Sam68 (KHDRBS1) is 0.64; in assay [7], -0.293; in assay [8], -0.664; in assay [9], -0.58; in [10], -0.623; in assay [11], 0.593. Also, the composite z-score is -0.247 in [12]; -0.303 in assay [13]; 0.16 in assay [14]; 0.289 with Lefty1; -0.0706 in assay [16]. Further, in assay [1], the composite Z-score was 0.0769 (inactive). Further, the z-score in assay [15] was 0.129; in assay [17], 0.4 (inactive).
`CCN1C(=O)[C@H]2[C@H]3[C@H](O)[C@H](O)CC(=NOCc4ccccc4)[C@@H]3CC[C@H]2C1=O`: the composite z-score with Albumin (Bos taurus) is -0.0633; in [2] it was 0.302; in assay [3] it was -0.186; in [4], 0.0453; in assay [5] it was 0.37; in assay [6] it was 1.74. Also, the composite z-score in the assay on Sam68 (KHDRBS1) was 0.598; in assay [7] it was 0.589; in assay [8], 0.7; in [9], 0.119; in [10], 0.65; in assay [11], -0.0096. Also, the composite z-score is 0.306 in assay [12]; 0.276 in assay [13]; 0.232 in [14]; 0.538 in the assay with Lefty1; 0.0953 in assay [16]. In addition, in assay [1], the composite Z-score was 1.92 (inactive). The z-score in assay [15] was 1.89; in [17] it was -1.23 (inactive).
Consider `COC(=O)C1=C(C)N(Cc2ccccc2)[C@]23O[C@](C(=O)OC)(C(=O)N2[C@@H]1c1ccccc1)[C@H]1CCOC(=O)[C@H]13`, for which the composite z-score with Albumin (Bos taurus) was 0.735; in assay [2], -0.0587; in [3] it was -0.131; in assay [4] it was 0.0198; in [5], -0.12; in assay [6] it was 0.21. In addition, the composite z-score in the assay with Sam68 (KHDRBS1) is -0.0775; in assay [7], 0.702; in assay [8] it was 0.0349; in assay [9] it was 0.038; in assay [10] it was 0.192; in [11], 0.149. Also, the composite z-score in [12] stood at 0.628; in assay [13] it was 0.384; in assay [14], 0.52; in the assay on Lefty1, 1.41; in assay [16] it was 0.84. Also, the composite Z-score in [1] was 0.493 (inactive). The values for the z-score in [15] and in assay [17] were 0.328 and -0.431 (inactive), respectively.
As to `CN(C)C(=O)[C@@]1(Cc2ccccc2)N=C(c2ccc(OCCCO)cc2)O[C@H]1c1ccccc1CN=[N+]=[N-]`, the composite z-score in the assay with Albumin (Bos taurus) came out at 0.968; in assay [2], 0.329; in [3], 0.319; in assay [4], 0.587; in assay [5], 2.49; in assay [6], 0.797. Moreover, the composite z-score is 1.29 in the assay with Sam68 (KHDRBS1); -0.25 in assay [7]; 1.14 in [8]; 3.27 in assay [9]; 1.25 in assay [10]; 0.254 in assay [11]. In addition, the composite z-score in assay [12] was 1.02; in assay [13], 1.37; in assay [14], 1.18; in the assay on Lefty1, 0.485; in [16], 1.25. Further, the composite Z-score in [1] is 1.29 (inactive). Further, the z-score was 1.97 in [15] and -0.088 (inactive) in assay [17].
Take `Cc1ccc(S[C@]2(C(=O)O)CC(=O)N(Cc3ccccc3)[C@@H]2c2ccc(CO)cc2I)cc1`: the composite z-score with Albumin (Bos taurus) was 0.258; in [2] it was -0.206; in assay [3] it was -0.13; in assay [4], 0.701; in assay [5], 0.921; in assay [6], 0.223. For the same molecule, the composite z-score with Sam68 (KHDRBS1) was found to be 0.21; in [7], 0.347; in assay [8], 0.883; in [9] it was 2.86; in assay [10], 0.242; in assay [11], 0.284. The composite z-score in assay [12] is 0.186; in assay [13], 0.023; in assay [14], -0.697; with Lefty1, -0.69; in assay [16] it was 0.189. The composite Z-score in [1] was -0.523 (inactive). The z-score in [15] was 0.305; in [17] it was -0.57 (inactive).
